# Measured values reported in PubChem BioAssay AID651702 (NMMLSC, 2012).
# Hit rate of the full screen: of about 360,000 compounds, about 2,400 (0.67%) were called active. This is one part of a sample in which actives are shown more often than they occur. Values without a mark were called inactive.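 How the source made its calls: active means inhibition above about 55% (limit read from the data); inconclusive means no clear call, values can overlap the other calls; inactive means the rest.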
# Assay: LAMP-1 surface exposure blockers, TALL-104 cells – cell-based, flow cytometry, MLPCN library, primary screen (AID 651702)
# Details: TALL-104 LAMP-1 surface exposure, at 10 µM, stronger effect = higher value, cells stimulated with thapsigargin and PMA
row,SMILES,inhibition
1,Brc1ccccc1C1N=C(c2ccccc2)NO1 (configuration not stated),-3.5%
2,Nc1cc(N)nc(SCc2ccc(Cl)cc2)n1,0.3%
3,Cc1cc(C)cc(N(CC(=O)NCCSCc2ccco2)S(C)(=O)=O)c1,-4.7%
4,CC1CCCN(CC(=O)Nc2cc(Cl)ccc2Oc2ccccc2)C1 (configuration not stated),96.4% (active)
5,CCCCCn1c(=O)[nH]c2cc(C(=O)NCCCN3CCCCC3C)ccc2c1=O (configuration not stated),-0.7%
6,COc1ccc(C2CC(c3cccs3)=NN2c2nc(C)c(C(C)=O)s2)cc1OC (configuration not stated),87.5% (active)
7,O=C(NCc1ccccc1)C(c1cccnc1)N(C(=O)c1csnn1)c1ccc(F)cc1 (configuration not stated),12.4%
8,COc1ccc(S(=O)(=O)N2CCN(CC(=O)N3c4ccccc4CC3C)CC2)cc1OC (configuration not stated),6.4%
9,COc1ccc(C(O)c2nc(-c3ccc(OC)nc3)cs2)cc1 (configuration not stated),-0.4%
10,CCOC(=O)Cc1csc(NC(=O)CSc2nnc(-c3cccnc3)n2Cc2ccco2)n1,1%
11,COC(=O)[C@@H](Cc1ccccc1)NC(=O)NCCc1ccccc1,2.5%
12,O=C(CNCc1ccc(Cl)cc1)Nc1cccc(C(=O)O)c1,2.8%
13,CCOc1cc(CN2CCCC(CO)(Cc3ccc(F)cc3F)C2)ccc1OC (configuration not stated),11.4%
14,Cc1cccc(N(CC(=O)Nc2ccc(-c3nc4ccc(C)cc4s3)cc2)S(C)(=O)=O)c1,68% (active)
15,COc1ccc(OC)c(NC(=O)CN(Cc2ccc(Cl)cc2)S(C)(=O)=O)c1,6.3%
16,CC(=O)C[C@@H](O)CC(=O)[C@H]1OC(=O)CCCCCCc2ccccc21,58.1% (active)
17,CN(C)C(CNC(=O)c1ccc(OCc2cn3ccccc3n2)cc1)c1ccco1 (configuration not stated),-4.3%
18,CCN1/C(=C\c2ccc3ccccc3[n+]2CC)Sc2cc(C)ccc21,63.6% (active)
19,Cc1c(C(C)(C)O)[nH]c2ccc(C#N)cc12,2.3%
20,COc1ccccc1CCNC(=O)c1c(C)nn(CC(C)C)c1Cl,-1.6%
21,COc1ccc(CC(NC(C)=O)C(=O)NC2CCN(C(=O)c3ccc(Cl)cc3)CC2)cc1 (configuration not stated),-6.3%
22,Cc1ccc2nc(COc3ccc(N(C)S(=O)(=O)c4ccccc4)cc3)cc(=O)n2c1,2%
23,COc1ccc(C)cc1NC(=O)C(OC(=O)c1cccc(S(=O)(=O)N(C)c2ccccc2)c1)c1ccccc1 (configuration not stated),0.3%
24,O=C(Cc1ccc(-n2c(=O)[nH]c3ccccc3c2=O)cc1)N1CCN(c2cccc(Cl)c2)CC1,-0.7%
25,O=C(NCc1cccc(C(F)(F)F)c1)c1ccc2sc(COCCO)nc2c1,2.2%
26,CCCCNC(=O)C[C@@H]1C[C@@]2(C(=O)OC)CC(C)(C)CC=C2N(Cc2ccco2)C1=O,-4.4%
27,O=C(CN1C(=O)NC2(CCCCCC2)C1=O)NCc1cccs1,-5.2%
